# PubChem BioAssay AID2629 (Broad Institute, 2010)
# Screen size: about 320,000 compounds; about 1,900 (0.59%) were called active. Cut-off read from the data, not from the text of the source: active = inhibition mostly above about 10% (no sharp cut-off); inactive = mostly below about 6.7%. The full list was thinned out, with actives kept by preference.
# Molecular target: Protein LANA1 (Human herpesvirus 8 type P (isolate GK18)) (UniProt Q9QR71)
# Assay: blockers of LANA interaction with H2A/H2B – biochemical, FP readout, HTS, primary screen (AID 2629)
# Settings: cell-free LANA-H2A/H2B peptide, fluorescence polarization, active compounds read high, concentration not given here
# Chain of Protein LANA1 (Human herpesvirus 8 type P (isolate GK18)) (Q9QR71 whole entry, looked up): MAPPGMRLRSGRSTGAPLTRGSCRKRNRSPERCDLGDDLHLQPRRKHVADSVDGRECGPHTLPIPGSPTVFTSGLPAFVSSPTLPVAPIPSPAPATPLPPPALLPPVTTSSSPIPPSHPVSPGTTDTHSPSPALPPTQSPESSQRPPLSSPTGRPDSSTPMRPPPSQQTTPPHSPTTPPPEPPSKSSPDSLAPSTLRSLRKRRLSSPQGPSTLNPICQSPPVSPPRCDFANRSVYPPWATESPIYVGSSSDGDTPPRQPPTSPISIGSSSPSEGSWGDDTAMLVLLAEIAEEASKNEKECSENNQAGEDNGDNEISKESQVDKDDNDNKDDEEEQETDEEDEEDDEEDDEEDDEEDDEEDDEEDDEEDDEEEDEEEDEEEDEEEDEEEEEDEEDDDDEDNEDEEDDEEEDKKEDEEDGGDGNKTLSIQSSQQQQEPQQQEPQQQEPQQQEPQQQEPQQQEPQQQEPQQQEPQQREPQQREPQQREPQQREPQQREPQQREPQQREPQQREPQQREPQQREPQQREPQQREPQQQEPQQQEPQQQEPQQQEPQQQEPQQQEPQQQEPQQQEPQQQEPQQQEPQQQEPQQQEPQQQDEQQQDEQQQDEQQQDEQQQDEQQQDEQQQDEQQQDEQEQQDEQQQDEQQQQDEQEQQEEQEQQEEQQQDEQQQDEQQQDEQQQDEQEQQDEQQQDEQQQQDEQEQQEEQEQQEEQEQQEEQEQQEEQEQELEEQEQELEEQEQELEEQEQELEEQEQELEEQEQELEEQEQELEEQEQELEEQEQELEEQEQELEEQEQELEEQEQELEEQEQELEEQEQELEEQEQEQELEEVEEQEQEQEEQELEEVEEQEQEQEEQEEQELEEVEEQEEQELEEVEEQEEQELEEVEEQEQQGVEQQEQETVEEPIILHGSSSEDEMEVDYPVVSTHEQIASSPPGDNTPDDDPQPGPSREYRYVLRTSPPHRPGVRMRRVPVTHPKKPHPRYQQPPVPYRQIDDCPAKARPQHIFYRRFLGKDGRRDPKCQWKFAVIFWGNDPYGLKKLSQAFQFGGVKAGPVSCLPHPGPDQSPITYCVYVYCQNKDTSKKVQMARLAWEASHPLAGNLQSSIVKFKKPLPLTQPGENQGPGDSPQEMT
row,SMILES,inhibition
1,CC(O)c1ccc(OCCN(C)c2ccccn2)cc1 (stereo not drawn),0.184% (inactive)
2,O=C(CN1CCCC1)Nc1sc2c(c1C(=O)Nc1ccccc1)CCCC2,-9.6% (inactive)
3,O=C(NCCN1CCOCC1)c1cc(-c2cccs2)nc2ccccc12,14% (inactive)
4,COc1ccccc1C(=O)N1CCNC(=O)C1CC(=O)Nc1ccc(Cl)cc1 (stereo not drawn),-4.24% (inactive)
5,COc1cc(C(=S)N2CCOCC2)ccc1O,9.41% (inactive)
6,COc1ccc(NC(=O)C2CCCN(S(=O)(=O)c3cccc4cccnc34)C2)cc1OC (stereo not drawn),2.61% (inactive)
7,Cc1coc2c1c(C)cc1oc(=O)c(CC(=O)NCC(=O)N[C@H](C(=O)O)C(C)C)c(C)c12,1.45% (inactive)
8,COc1cccc(N(C(=O)c2ccn[nH]2)C2(C(=O)Nc3c(C)cccc3C)CCCCC2)c1,83.6% (active)
9,CCCCCCCCCCOC(=O)Cn1c(COc2cccc(OC)c2)[n+](C)c2ccccc21,6.12% (inactive)
10,CCC(=O)N(C)C(c1ccccc1Cl)c1nnnn1-c1c(C)cccc1C (stereo not drawn),-0.0342% (inactive)
11,Cc1ccc2c(c1)N(C(=O)CCC(=O)NCc1cccnc1)CCO2,-4.82% (inactive)
12,Cc1cc(Nc2cc(N3CCN(C)CC3)nc(Sc3ccc(NC(=O)C4CC4)cc3)n2)n[nH]1,1.71% (inactive)
13,CC1CCCN(S(=O)(=O)c2ccc(-c3ccc(=O)[nH]n3)o2)C1 (stereo not drawn),5.98% (inactive)
14,CCCCN(C(=O)c1ccc(S(=O)(=O)N2CCOCC2)cc1)C1CCS(=O)(=O)C1 (stereo not drawn),3.61% (inactive)
15,COc1ccc2c(C)cc3nnnn3c2c1,6.55% (inactive)
16,CCOc1c2ccc(C(=O)NCc3ccc(OC(F)(F)F)cc3)cc2nn1C,-0.924% (inactive)
17,O=S(=O)(NC1CCCCC1N1CCC(O)CC1)c1ccc(Cl)cc1 (stereo not drawn),-2.17% (inactive)
18,COc1ccc(OCCn2ccnc2C)cc1,-0.22% (inactive)
19,COc1ccc(C(=O)COC(=O)C(O)c2ccccc2)c(OC)c1 (stereo not drawn),-6.19% (inactive)
20,O=c1cc(-c2ccccc2)[nH]c2cc(F)ccc12,-0.193% (inactive)
21,Cc1onc(-c2ccccc2Cl)c1C(=O)NCCn1ccc2ccccc21,-5.8% (inactive)
22,O=C(CS(=O)(=O)c1cn(Cc2ccc(Cl)cc2)c2ccccc12)N1CCOCC1,0.389% (inactive)
23,Cc1cc(Nc2ccccc2)nc(N)n1,85.1% (active)
24,Cc1cc(NC(=O)COC(=O)COc2ccc(Cl)cc2C)c([N+](=O)[O-])cc1C,18.3% (active)

row,SMILES,inhibition
1,CCN(CCn1cccn1)Cc1nc(-c2ccc(C(=O)OC)cc2)no1,0.645% (inactive)
2,O=C(COC(=O)c1n[nH]c2ccccc12)Nc1ccccc1Br,-3.41% (inactive)
3,CCCCNC(=O)OCCSCCS(=O)(=O)c1ccc(Cl)cc1,-3.62% (inactive)
4,CC[N+](C)(CC)CCC[n+]1c(-c2ccccc2)c2cc(N)ccc2c2ccc(N)cc21,37% (active)
5,Cc1ccc(S(=O)(=O)N2CCN(C(=O)c3ccccc3-c3nc4ccccc4s3)CC2)c(C)c1,5.83% (inactive)
6,CC(CC(=O)N1CCN(S(=O)(=O)c2ccccc2)CC1)n1cncn1 (stereo not drawn),0.88% (inactive)
7,COc1ccc(C)cc1Nc1nc(C)nc2c1oc1ccccc12,3.52% (inactive)
8,CCCC(=O)OCC(=O)Nc1cc(Cl)ccc1[N+](=O)[O-],3.99% (inactive)
9,O=S(=O)(Nc1ccccc1N1CCOCC1)c1ccc(Cl)s1,4.05% (inactive)
10,Cc1onc(-c2ccccc2)c1C(=O)Nc1ccccc1C#N,1.04% (inactive)
11,Cc1cccn2c(=O)c(/C=C(\C#N)C(N)=O)c(N3CCCCCC3)nc12,6.27% (inactive)
12,COc1ccc(NC(=O)CC2C(=O)OCC3CCCCN32)cc1Cl (stereo not drawn),6.65% (inactive)
13,Cc1ccc(CN(C(=O)c2sc3ccccc3c2Cl)C2CCS(=O)(=O)C2)cc1 (stereo not drawn),2.69% (inactive)
14,C[C@H](CO)N1C[C@H](C)[C@@H](CN(C)S(=O)(=O)c2ccc(F)cc2)Oc2c(NC(=O)Nc3ccccc3)cccc2C1=O,14.5% (active)
15,COc1ccc(NC(=O)C2CCCN(S(=O)(=O)c3cccc4cccnc34)C2)cc1 (stereo not drawn),-2.43% (inactive)
16,Cc1ccc(S(=O)(=O)N(CC(O)CN2CCCCC2)c2cccc([N+](=O)[O-])c2)cc1 (stereo not drawn),7.02% (inactive)
17,CCn1ccnc1CN1CCCC(C(=O)c2ccc3c4c(cccc24)CC3)C1 (stereo not drawn),25.9% (active)
18,CSCCC(NC(=O)c1ccccc1)C(=O)N1CCCCCCC1 (stereo not drawn),3.36% (inactive)
19,COc1ccc([N+](=O)[O-])cc1NC(=O)C(C)OC(=O)C1c2ccccc2Oc2ccccc21 (stereo not drawn),4.81% (inactive)
20,N#CC1=C(SCc2ccccc2)NC(=O)C(C#N)C12CCCC2 (stereo not drawn),15% (active)
21,COC(=O)c1ccc(CSc2nncn2C)cc1,5.16% (inactive)
22,CCC(C)[C@H](NC(=O)N1c2ccccc2NC(=O)[C@@H]1C(C)C)C(=O)N[C@@H](Cc1ccccc1)C(=O)O (stereo partly drawn),0.386% (inactive)
23,O=c1[nH]n2c(=O)c3c([nH]c2c1N=Nc1ccccc1)CCC3,-4.38% (inactive)
24,CC(OC(=O)c1ccc2noc(-c3ccccc3)c2c1)C(N)=O (stereo not drawn),-5.93% (inactive)

row,SMILES,inhibition
1,CC(C)(C)C(=O)c1cnc(Nc2ccccc2)s1,54.4% (active)
2,CN(CC(=O)Nc1c(Cl)cccc1Cl)C(=O)CNC(=O)C1CCCCC1,-5.68% (inactive)
3,O=C(CN1CCCCCC1)Nc1ccc(S(=O)(=O)N2CCCCC2)cc1,7.61% (inactive)
4,CCOC(=O)Cn1c(-c2cccnc2Cl)nc2ccccc21,6.09% (inactive)
5,CCS(=O)(=O)n1nc(-c2ccccc2)nc1SCc1ccccc1,0.944% (inactive)
6,COc1ccc(CNc2nc3c(c(=O)[nH]c(=O)n3C)n2Cc2ccccc2)cc1,1.42% (inactive)
7,CCC(C)c1ccc(NC(=S)NCc2ccccn2)cc1 (stereo not drawn),-1.48% (inactive)
8,O=C(O)CC(CC(=O)N1CCOCC1)c1ccccc1 (stereo not drawn),4.19% (inactive)
9,O=C(Nc1ccc(-c2cscn2)cc1)C1CCCN(Cc2ccc(CO)o2)C1 (stereo not drawn),21.8% (active)
10,CC(=O)c1ccc(S(=O)(=O)NC2CC(=O)N(c3ccc4c(c3)OCCO4)C2)cc1 (stereo not drawn),-5.02% (inactive)
11,COc1ccc(C(=O)NC(C)c2nccs2)cc1OC1CCN(C(C)C)CC1 (stereo not drawn),4.31% (inactive)
12,CC1=NN(C(=O)c2ccc(Br)cc2)C(O)(c2ccccc2)C1 (stereo not drawn),15.6% (active)
13,Cc1cccc(C(=O)NCC(=O)OCC(=O)N(C)CC(=O)Nc2ccccc2Cl)c1,-3.61% (inactive)
14,O=C1C=CC(=O)N1c1ccc(N2CCCCC2)cc1,6.75% (active)
15,COc1ccc(N2CCN(Cc3ccc(Br)s3)CC2)cc1,0.937% (inactive)
16,Cc1ccc(NS(=O)(=O)c2ccc(C(C)C)cc2)cc1S(=O)(=O)N1CCOCC1,-10.5% (inactive)
17,CN(CC(=O)Nc1ccc(F)c(F)c1F)C(=O)Cn1cnc2c1c(=O)n(C)c(=O)n2C,1.35% (inactive)
18,Cc1cccc(N2CC(C)Cn3c2nc2c3c(=O)n(CC(=O)OCc3ccccc3)c(=O)n2C)c1 (stereo not drawn),0.536% (inactive)
19,COc1ccc(C2C(C(C)=O)=C(O)C(=O)N2Cc2cccnc2)cc1 (stereo not drawn),0.519% (inactive)
20,CC1=C(C(=O)OCc2ccccc2)C(c2ccco2)n2ncnc2N1 (stereo not drawn),-3.53% (inactive)
21,COc1ccc(N2CCN(C(=O)CCNC(=O)c3ccc(Br)cc3)CC2)cc1,-8.47% (inactive)
22,COc1ccc(C(=O)NC(C)Cn2nc(C)cc2C)cc1OC1CCN(C(C)=O)CC1 (stereo not drawn),16.1% (active)
23,Cn1c(SCC(=O)OC2CCCCC2)nnc1-c1ccc(S(=O)(=O)N2CCCC2)cc1,5.59% (inactive)
24,CCCn1nc2cc(C(=O)NCc3ccccc3)ccc2c1OCC,3.43% (inactive)

row,SMILES,inhibition
1,CCOc1c2ccc(C(=O)NCc3ccc4c(c3)OCO4)cc2nn1C,19.6% (active)
2,CCOc1ccc(C2=CC(c3ccccc3)n3ncnc3N2)cc1 (stereo not drawn),-0.926% (inactive)
3,Cc1occc1-c1nnc(SCC(=O)NC2CCCCC2)o1,14.3% (active)
4,CSc1ccc(Cl)c(C(=O)OCC(=O)N2CCNC2=O)c1,2.35% (inactive)
5,CN(C)S(=O)(=O)c1ccc(NC(=O)COC(=O)Cn2[nH]c(=O)c3ccccc3c2=O)cc1,3.02% (inactive)
6,COc1cc(N2C(=O)c3ccccc3C2=O)c(Cl)cc1C(=O)OCC(=O)N1CCOCC1,2.7% (inactive)
7,COc1cccc(CN2CCN(Cc3ccc4cccc(F)c4n3)CC2CCO)c1 (stereo not drawn),-3.14% (inactive)
8,COc1ccccc1CNC(=O)C1CCCN(S(=O)(=O)c2cccc3cccnc23)C1 (stereo not drawn),138% (active)
9,COc1ccc(S(=O)(=O)Nc2cccc3c2O[C@H](CN(C)S(=O)(=O)c2ccc(OC)cc2)[C@@H](C)CN([C@H](C)CO)C3=O)cc1,-1.79% (inactive)
10,Cc1ccc2c(c1)C(c1ccccc1)N(C(=O)c1ccc(F)cc1)CC(=O)N2 (stereo not drawn),-6.68% (inactive)
11,COC(=O)CSc1nc2ccccc2c(=O)n1Cc1ccccc1,2.39% (inactive)
12,Cc1ccccc1-n1nc(C)c2cc(C(=O)NC3CC3)sc21,0.464% (inactive)
13,Cc1noc(C)c1S(=O)(=O)N(C)C[C@H]1Oc2ccc(NC(=O)C3CC3)cc2C(=O)N([C@H](C)CO)C[C@@H]1C,3.05% (inactive)
14,COc1ccc([N+](=O)[O-])cc1N(CC(O)CN(CC(C)C)CC(C)C)S(=O)(=O)c1ccc(C)cc1 (stereo not drawn),1.46% (inactive)
15,COC(=O)[C@H](C(C)C)n1c(C)c(C(C)=O)c(C(C)=O)c1C,-3.34% (inactive)
16,CSCC(NS(=O)(=O)c1ccc(C)cc1)C(=O)O (stereo not drawn),4.08% (inactive)
17,C=CCC[C@H](Cc1ccc(F)cc1)C(=O)OC[C@@H](Cc1c[nH]c2ccccc12)NC(=O)[C@H](CC=C)CC(=O)N[C@H](CO)Cc1ccccc1,145% (active)
18,O=C(/C=C/Nc1ccccc1)c1cnc(-c2ccccc2)s1,0.792% (inactive)
19,Cc1ccccc1CN1C(=O)c2ccccc2Sc2ccc(C(=O)NCCCN3CCOCC3)cc21,19.6% (active)
20,COc1ccc(C2C=C(c3ccc(Br)cc3)Nc3nc(NS(C)(=O)=O)nn32)cc1 (stereo not drawn),31.6% (active)
21,CCOc1ccc(CCNC(=O)COC(=O)c2c(OC)cccc2OC)cc1OCC,1.41% (inactive)
